# Measured values taken from PubChem BioAssay AID2315 (National Center for Advancing Translational Sciences (NCATS), 2010).
# The campaign covered roughly 290,000 compounds. About 27,000 (9.3%) were called active. The entries come from a sample that favours actives as a whole. A number with no mark means an inactive call. Cut-off read from the data, not from the text of the source: active = inhibition mostly above about 28% (no sharp cut-off); inactive = mostly below about 43%.
# Assay: A qHTS for Small Molecule Inhibitors of Shiga Toxin; for inhibition: 0% is about no effect
# Conditions: Vero cells, Shiga toxin protein synthesis inhibition reporter; at 38.7 µM, hits give high values
row,SMILES,inhibition
1,COC(=O)Cc1ccc(N(Cc2ccccc2F)S(=O)(=O)c2ccc(Br)cc2)cc1,9.28%
2,O=C(NCCN1CCOC1=O)C1CCC(=O)N(CCc2ccc(Cl)cc2)C1 (stereo not drawn),-3.56%
3,O=C(CN1CCC(O)(c2cccc(C(F)(F)F)c2)CC1)NCCc1ccccc1,-6.9%
4,COc1ccccc1CNC(=O)[C@@H]1CCCN1C(=O)[C@@H]1Cc2ccccc2CN1C(=O)OC(C)(C)C,-9.37%
5,Cc1nn(CC(=O)NCCc2ccccc2)c(=O)c2cc3occc3n12,-3%
6,Nc1nc(SCc2cccc(Br)c2)n[nH]1,14.2%
7,CCN(CC)c1ccc(/C=N/NC(=O)c2cnccn2)c(O)c1,62.2% (active)
8,COc1ccccc1N=Nc1c(O)[nH]c(=S)[nH]c1=O,29.2% (active)
9,CN(c1ccccc1)S(=O)(=O)c1ccc(Cl)c(C(=O)NCCc2c[nH]c3ccccc23)c1,1.16%
10,COc1ccc(N=C(C)c2sc3ccccc3c2O)cc1,122% (active)
11,COc1ccccc1OCC(=O)OCn1c(SC)nnc(C)c1=O,5.34%
12,CCOc1cc(/C=N/NC(=O)CN2CCCCC2)ccc1O,-8.43%
13,COC(=O)/C=C/C(=O)NCc1ccco1,18.7%
14,CCOC(=O)C1=C(c2ccccc2)NC(=O)NC1c1cc(OCC)c(O)c([N+](=O)[O-])c1 (stereo not drawn),-6.05%
15,Cc1cc(N/C=C\C(=O)c2ccc(Cl)c(Cl)c2)no1,59.9% (active)
16,C/C(=N\NC(=O)OC(C)(C)C)c1ccc[nH]1,94.2% (active)
17,COc1ccc(-n2ncc3c(N4CCc5ccccc54)ncnc32)cc1,105% (active)
18,COc1cccc(-c2nc3ccc(N4CCN(C)CC4)cc3[nH]2)c1,-25.4%
19,COCCCC1CCN(C(=O)C2CCC(=O)N(C3CCCCCC3)C2)CC1 (stereo not drawn),-6.64%
20,S=C(NCCC1=CCCCC1)Nc1ccccc1,72.2% (active)

row,SMILES,inhibition
1,COc1ccc(/C=N/Nc2nc3ccccc3c(=O)[nH]2)cc1,60.8% (active)
2,NC(=O)c1ccccc1N=Cc1ccc2ccccc2c1,69.3%
3,CC(=O)Nc1ccc(NC(=O)C2CCCN2S(=O)(=O)c2cccc(C(F)(F)F)c2)cc1 (stereo not drawn),-1.36%
4,CC(=O)c1ccc(N2CCN(S(=O)(=O)c3c(C)[nH]c(=O)[nH]c3=O)CC2)cc1,16.6%
5,COc1ccc(/C=N/N(C)C2=NS(=O)(=O)c3ccccc32)cc1OC,-11.4%
6,CCc1ccc(NC(=O)N2CCN(c3ccccc3)CC2)cc1,20.1%
7,CCc1cc(=O)oc2c(C)c(OCC(=O)NCCN3CCOCC3)ccc12,-2.76%
8,Cc1cc2c(c(=O)n1Cc1ccccc1)C1O[C@](CCCCN3C(=O)c4ccccc4C3=O)(Cc3ccccc31)O2,inactive
9,CN1CN(C)c2ccc([N+](=O)[O-])c3cccc1c23,4.19%
10,Cc1ccccc1CSc1nnc(-c2ccccc2)c(=O)[nH]1,-6.33%
11,COc1ccc(Cc2cc(-c3ccc(F)cc3)n[nH]c2=O)cc1,41.9% (active)
12,CCCCn1c(=O)c(C(C)=O)c(O)c2ccccc21,-12.1%
13,CC(C)(C)c1ccc(CN2C(=O)c3ccccc3S2(=O)=O)cc1,32.5%
14,O=C(c1cc2ccccc2o1)N1CCN(Cc2ccccc2)CC1,22.5%
15,COc1ccccc1NC(=O)C1CCCN(c2cc(C)nc3ncnn23)C1 (stereo not drawn),2.25%
16,O=C(COc1ccc(Cl)cc1)NCCSc1ccccc1,-8.84%
17,CC(=O)Nc1ccccc1C(=O)OCC(=O)c1cccc2ccccc12,-4.88%
18,CCNS(=O)(=O)c1ccc(CCC(=O)N2CCN(c3cc(Cl)ccc3C)CC2)cc1,-3.72%
19,COC(=O)[C@]1(S(=O)(=O)c2ccccc2)C[C@@H]2ON=C(c3ccc(OC)cc3)[C@@H]2C1,13.5%
20,CC(=O)c1ccc(S(=O)(=O)N(C)CCCC(=O)N(C)Cc2ccccc2F)cc1,-5.36%

row,SMILES,inhibition
1,COc1ccc(NC(=O)CNC(=O)Cn2ccc3ccccc3c2=O)c(OC)c1,-5.3%
2,COc1cccc(NC(=O)CCc2nnc3ccc(N4CCC(C)CC4)nn23)c1,2.02%
3,COc1cc2c(cc1OC)C(/C=C/c1ccco1)=NCC2,-7.71%
4,CC1CC(C)CN(C(=O)C2CC(=O)N(c3ccc(F)cc3)C2)C1 (stereo not drawn),-7.56%
5,Nc1nnc2c(C(F)(F)F)nc3ccccc3n12,-8.69%
6,Cc1ccccc1Nc1c(-c2ccccc2)nc2ncccn12,19.2%
7,C=CCN1CCN(C(=O)CCCc2ccccc2)CC1,9.38%
8,O=C1CCCc2nn(-c3ccccc3)nc21,54.6% (active)
9,COc1ccccc1OC(C)C(=O)Nc1ccc(S(=O)(=O)Nc2nccs2)cc1 (stereo not drawn),-4.41%
10,Clc1ncn(CCOc2ccccc2)c1Cl,-16.2%
11,O=c1c2c(nc3nc[nH]n13)CCC2,11.8%
12,O=C(NCCCN1CCOCC1)c1cc(-c2ccc(Cl)cc2)on1,23.1%
13,CCCn1c(=N)n(CC(=O)c2ccc(Cl)c(Cl)c2)c2ccccc21,-3.46%
14,CCc1nc2nc(C)c(NS(=O)(=O)c3ccc4c(c3)CCCC4)c(=O)n2[nH]1,-6.5%
15,COC(=O)C1=C(C)N(c2ccc(Br)cc2)C(=O)/C1=C\c1ccco1,14.6%
16,Cc1ccc(S(=O)(=O)N2CCC3(CC2)OCCO3)c(C)c1,19.9%
17,COc1cccc(/C=C(/CC(=O)Nc2ccc(N3CCOCC3)cc2)c2nc3ccccc3s2)c1,90.3% (active)
18,CSCC[C@H](NC(=O)OC(C)(C)C)C(=O)N/N=C/c1cc2ccc(C)cc2nc1Cl,-11.9%
